# Data from PubChem BioAssay (EPA / NIEHS).
# Active and inactive are the calls of the source. Rule for the calls: active = hit-call score of the fitted dose curve at least 0.9, where 1 is the maximum; inactive = score below 0.9.
# Experiments:
# [1] = ATG_GLI_CIS: Attagene CIS-FACTORIAL HepG2 Assay for human Zinc Finger Protein GLI1 (AID 2282945); conditions: HepG2, Attagene cis-factorial reporter mRNA, GLI element; actives raise or lower the signal
# How it was run: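 Transiently transfected HepG2 cells report endogenous transcription factor activity via cis-element-driven reporter units. After 24 h compound exposure, reporter mRNA was measured by RT-PCR with capillary electrophoresis; bidirectional fitting against DMSO baseline.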
# [2] = ATG_GRE_CIS: Attagene CIS-FACTORIAL HepG2 Assay for human Glucocorticoid Response Elements (GRE) (AID 2282947); conditions: HepG2 GRE cis-reporter, Attagene multiplex mRNA; actives raise or lower the signal
# How it was run: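 Endogenous transcription factor activity is read through cis-element reporter constructs transiently transfected into HepG2 cells. After 24 h treatment, labelled RT-PCR products are resolved by capillary electrophoresis; DMSO sets baseline for bidirectional curve fitting.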
# [3] = ATG_ISRE_CIS: Attagene CIS-FACTORIAL HepG2 Assay for human Interferon Regulatory Factor 1 (IRF1) binding to an Interferon-Stimulated Response Element (ISRE) (AID 2282948); conditions: HepG2 ISRE cis-reporter (Attagene), mRNA transcription readout; actives raise or lower the signal
# How it was run: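 Cell-based cis-reporter assay; HepG2; 24 h exposure; reporter mRNA by RT-PCR plus capillary electrophoresis fluorescence; activity in either direction scored relative to DMSO.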
# [4] = ATG_M_32_CIS: Attagene CIS-FACTORIAL HepG2 Assay for M32 Transcription Factor (Internal Marker) (AID 2282949); conditions: HepG2 Attagene cis-factorial M32 reporter, mRNA; actives raise or lower the signal;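 note: background control marker of the multiplexed CIS panel rather than a real target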
# How it was run: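 Internal background marker read-out: RT-PCR/capillary electrophoresis fluorescence of reporter transcripts from transiently transfected HepG2 cells after 24 h chemical exposure. Activity fitted bidirectionally relative to DMSO negative control.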
# [5] = ATG_M_06_CIS: Attagene CIS-FACTORIAL HepG2 Assay for M06 Transcription Factor (Internal Marker) (AID 2282950); conditions: HepG2 Attagene CIS-FACTORIAL M06 internal marker reporter; actives raise or lower the signal
# How it was run: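 Steps: transfect HepG2 with multiplexed cis-element reporter constructs; dose chemical 24 h; extract RNA with DNase treatment; reverse-transcribe, PCR-amplify, 6-FAM label, HpaI digest; separate fragments by capillary electrophoresis. Activity fitted both directions versus DMSO.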
# [6] = target: Hypoxia-inducible factor 1-alpha (Homo sapiens) (UniProt Q16665); assay: ATG_HIF1a_CIS: Attagene CIS-FACTORIAL HepG2 Assay for human Hypoxia Inducible Factor 1 (HIF1A) (AID 2282951); conditions: HepG2 Attagene cis-factorial HIF1a reporter transcription; actives raise or lower the signal
# How it was run: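 In this multiplexed cell assay, HepG2 cells bearing transfected cis reporters are dosed for 24 h and reporter mRNA is read by RT-PCR plus capillary electrophoresis; signal increases and decreases are both scored against DMSO.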
# [7] = target: Hepatocyte nuclear factor 6 (Homo sapiens) (UniProt Q9UBC0); assay: ATG_HNF6_CIS: Attagene CIS-FACTORIAL HepG2 Assay for human Hepatocyte Nuclear Factor 6 (HNF6) (AID 2282952); conditions: HepG2 Attagene cis-factorial HNF6 reporter transcription; actives raise or lower the signal
# How it was run: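 Reporter mRNA induction or loss in HepG2 after 24 h exposure; transient cis-MRTU transfection; fragments quantified by capillary electrophoresis; bidirectional analysis, DMSO as negative control.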
# [8] = target: Heat shock factor protein 1 (Homo sapiens) (UniProt Q00613); assay: ATG_HSE_CIS: Attagene CIS-FACTORIAL HepG2 Assay for human Heat Shock Transcription Factor 1 (HSE) (AID 2282953); conditions: HepG2 HSE cis-reporter, Attagene RNA transcription; actives raise or lower the signal
# How it was run: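 Cells were transfected with cis-element-driven reporter constructs, dosed for 24 h, then total RNA was reverse-transcribed and reporter cDNA amplified, FAM-labelled and digested with HpaI. Fragments were resolved by capillary electrophoresis; gain or loss was fitted against DMSO.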
# [9] = ATG_MRE_CIS: Attagene CIS-FACTORIAL HepG2 Assay for human Metal Responsive Element (MRE) (AID 2282954); conditions: HepG2 MRE cis-reporter transcription, Attagene multiplex; actives raise or lower the signal
# How it was run: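 Fluorescent reporter fragments separated by capillary electrophoresis give mRNA induction for the MRE unit after 24 h treatment of transfected HepG2 cells. Endogenous transcription-factor activity is read; DMSO serves as negative control and baseline.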
# [10] = ATG_PBREM_CIS: Attagene CIS-FACTORIAL HepG2 Assay for human Phenobarbital-responsive Enhancer Module (PBREM) (AID 2282955); conditions: HepG2 PBREM cis-reporter, Attagene multiplexed transcription; actives raise or lower the signal
# How it was run: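 After a 24 h incubation with test chemical, transfected HepG2 cells yield total RNA; reporter-specific RT-PCR products are fluorescently labelled, HpaI-digested and resolved by capillary electrophoresis against ROX size standards.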
# [11] = ATG_PXRE_CIS: Attagene CIS-FACTORIAL HepG2 Assay for human Pregnane X Receptor Element (PXRE) (AID 2282957); conditions: HepG2 Attagene CIS-FACTORIAL PXRE reporter, mRNA; actives raise or lower the signal
# How it was run: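 Transiently transfected HepG2 cells were dosed and incubated for 24 h. RNA was then isolated, DNase-treated, reverse-transcribed and reporter sequences amplified. Labeled, HpaI-digested fragments were quantified by capillary electrophoresis against DMSO.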
# [12] = target: Transcription factor Sp1 (Homo sapiens) (UniProt P08047); assay: ATG_Sp1_CIS: Attagene CIS-FACTORIAL HepG2 Assay for human Specificity Protein 1 (Sp1) (AID 2282961); conditions: HepG2 Sp1 cis-reporter transcription, actives raise or lower the signal
# How it was run: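 Sp1-driven reporter mRNA, read as capillary electrophoresis fluorescence after RT-PCR, in transiently transfected HepG2 cells dosed for 24 h; signal change in either direction relative to DMSO.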
# [13] = ATG_SREBP_CIS: Attagene CIS-FACTORIAL HepG2 Assay for human Sterol Regulatory Element Binding (SREBP) (AID 2282962); conditions: HepG2 Attagene cis-factorial SREBP reporter, mRNA; actives raise or lower the signal
# How it was run: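 mRNA induction of transfected cis-promoter reporters in HepG2 cells, 24 h post-dose. Detection: RT-PCR with 6-FAM-labelled products, HpaI digest, capillary electrophoresis. DMSO served as negative control and baseline.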
# [14] = target: Signal transducer and activator of transcription 3 (Homo sapiens) (UniProt P40763); assay: ATG_STAT3_CIS: Attagene CIS-FACTORIAL HepG2 Assay for human Signal Transducer and Activator of Transcription 3 (STAT3) (AID 2282963); conditions: HepG2, Attagene cis-factorial STAT3 reporter transcription; actives raise or lower the signal
# How it was run: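 Values derive from bidirectional fits relative to DMSO of reporter mRNA levels, measured by RT-PCR with capillary electrophoresis, in HepG2 cells carrying transiently transfected cis-regulated reporter units and exposed 24 h.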
# [15] = ATG_TA_CIS: Attagene CIS-FACTORIAL HepG2 Assay for human TA Basal Promoter (AID 2282964); conditions: HepG2 Attagene CIS-factorial TA basal promoter reporter; actives raise or lower the signal
# How it was run: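 Steps: transfect HepG2 with MRTUs; dose 24 h; isolate RNA, DNase-treat, reverse-transcribe; PCR and FAM-label reporter cDNA; digest with HpaI 2h at 37 C; run capillary electrophoresis. Activity fitted both directions against DMSO.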
# [16] = target: Paired box protein Pax-6 (Homo sapiens) (UniProt P26367); assay: ATG_Pax6_CIS: Attagene CIS-FACTORIAL HepG2 Assay for human Paired Box 6 (PAX6) (AID 2282956); conditions: HepG2 CIS-FACTORIAL PAX6 reporter transcription, RNA readout; actives raise or lower the signal
# How it was run: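 Multiplexed cis-reporter HepG2 system; 24 h treatment; reporter mRNA read by RT-PCR/CE fluorescence; bidirectional fit vs DMSO.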
# [17] = ATG_RORE_CIS: Attagene CIS-FACTORIAL HepG2 Assay for human RAR-related Orphan Receptor Element (RORE) (AID 2282959); conditions: HepG2 Attagene cis-factorial RORE reporter, mRNA; actives raise or lower the signal
# How it was run: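 Fluorescence intensity of reporter-specific cDNA fragments, separated by capillary electrophoresis, gives the signal. Source: HepG2 liver cells transiently transfected with cis-element reporters and exposed 24 h; DMSO-normalized bidirectional fit.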
# [18] = ATG_Sox_CIS: Attagene CIS-FACTORIAL HepG2 Assay for human SRY-box transcription factor (SOX) (AID 2282960); conditions: HepG2 Attagene cis-factorial SOX reporter, mRNA; actives raise or lower the signal
# How it was run: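 After 24 h of chemical treatment, transfected HepG2 reporter cells are lysed for total RNA. Transcript levels come from RT-PCR with labelled primer extension and capillary electrophoresis, analysed bidirectionally versus DMSO.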
# [19] = ATG_PPRE_CIS: Attagene CIS-FACTORIAL HepG2 Assay for human Peroxisome Proliferator-activated Response Element (PPRE) (AID 2282958); conditions: HepG2 PPRE cis-element reporter, Attagene transcription factor profiling; actives raise or lower the signal
# How it was run: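 Multiplexed reporter transcription units under cis-regulatory promoters were transfected into HepG2 cells to capture endogenous factor activity. A 24 h incubation preceded RNA isolation and fluorescent RT-PCR fragment analysis.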
# Sequence of Transcription factor Sp1 (Homo sapiens) (P08047 whole entry, looked up): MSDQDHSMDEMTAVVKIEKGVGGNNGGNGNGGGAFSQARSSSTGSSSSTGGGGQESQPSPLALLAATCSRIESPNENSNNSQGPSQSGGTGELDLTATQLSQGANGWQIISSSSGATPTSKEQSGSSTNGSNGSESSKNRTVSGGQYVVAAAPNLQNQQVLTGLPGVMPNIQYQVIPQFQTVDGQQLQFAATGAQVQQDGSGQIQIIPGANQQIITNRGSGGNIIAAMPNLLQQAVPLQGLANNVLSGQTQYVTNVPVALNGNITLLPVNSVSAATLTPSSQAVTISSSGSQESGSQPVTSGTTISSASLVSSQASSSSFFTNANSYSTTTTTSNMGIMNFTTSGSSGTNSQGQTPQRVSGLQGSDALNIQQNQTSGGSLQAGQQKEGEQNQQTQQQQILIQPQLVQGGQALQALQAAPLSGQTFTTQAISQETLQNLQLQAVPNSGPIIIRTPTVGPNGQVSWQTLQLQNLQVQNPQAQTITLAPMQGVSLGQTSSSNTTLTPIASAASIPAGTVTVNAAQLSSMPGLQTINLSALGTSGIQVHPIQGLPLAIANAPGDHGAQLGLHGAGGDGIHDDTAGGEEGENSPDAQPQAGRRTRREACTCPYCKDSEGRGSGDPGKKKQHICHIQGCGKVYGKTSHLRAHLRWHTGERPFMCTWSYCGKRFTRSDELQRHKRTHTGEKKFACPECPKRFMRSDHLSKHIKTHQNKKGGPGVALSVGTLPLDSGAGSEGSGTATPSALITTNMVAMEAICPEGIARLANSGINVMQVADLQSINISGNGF
# Sequence of Hepatocyte nuclear factor 6 (Homo sapiens) (Q9UBC0 whole entry, looked up, the tested form may be a part): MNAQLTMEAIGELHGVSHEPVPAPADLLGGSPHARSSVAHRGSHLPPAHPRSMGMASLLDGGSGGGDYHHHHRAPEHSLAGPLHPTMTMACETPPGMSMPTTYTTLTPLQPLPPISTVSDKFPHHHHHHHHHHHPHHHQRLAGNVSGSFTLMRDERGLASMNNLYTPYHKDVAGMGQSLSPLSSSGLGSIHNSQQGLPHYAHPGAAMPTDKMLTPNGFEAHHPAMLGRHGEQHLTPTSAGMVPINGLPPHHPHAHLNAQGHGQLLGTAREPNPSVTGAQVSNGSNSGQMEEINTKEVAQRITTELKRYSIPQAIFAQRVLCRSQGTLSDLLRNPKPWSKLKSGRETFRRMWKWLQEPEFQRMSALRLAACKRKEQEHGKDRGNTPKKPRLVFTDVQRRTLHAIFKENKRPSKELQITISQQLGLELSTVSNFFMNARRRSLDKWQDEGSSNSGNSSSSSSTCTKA
# Sequence of Hypoxia-inducible factor 1-alpha (Homo sapiens) (Q16665 whole entry, looked up): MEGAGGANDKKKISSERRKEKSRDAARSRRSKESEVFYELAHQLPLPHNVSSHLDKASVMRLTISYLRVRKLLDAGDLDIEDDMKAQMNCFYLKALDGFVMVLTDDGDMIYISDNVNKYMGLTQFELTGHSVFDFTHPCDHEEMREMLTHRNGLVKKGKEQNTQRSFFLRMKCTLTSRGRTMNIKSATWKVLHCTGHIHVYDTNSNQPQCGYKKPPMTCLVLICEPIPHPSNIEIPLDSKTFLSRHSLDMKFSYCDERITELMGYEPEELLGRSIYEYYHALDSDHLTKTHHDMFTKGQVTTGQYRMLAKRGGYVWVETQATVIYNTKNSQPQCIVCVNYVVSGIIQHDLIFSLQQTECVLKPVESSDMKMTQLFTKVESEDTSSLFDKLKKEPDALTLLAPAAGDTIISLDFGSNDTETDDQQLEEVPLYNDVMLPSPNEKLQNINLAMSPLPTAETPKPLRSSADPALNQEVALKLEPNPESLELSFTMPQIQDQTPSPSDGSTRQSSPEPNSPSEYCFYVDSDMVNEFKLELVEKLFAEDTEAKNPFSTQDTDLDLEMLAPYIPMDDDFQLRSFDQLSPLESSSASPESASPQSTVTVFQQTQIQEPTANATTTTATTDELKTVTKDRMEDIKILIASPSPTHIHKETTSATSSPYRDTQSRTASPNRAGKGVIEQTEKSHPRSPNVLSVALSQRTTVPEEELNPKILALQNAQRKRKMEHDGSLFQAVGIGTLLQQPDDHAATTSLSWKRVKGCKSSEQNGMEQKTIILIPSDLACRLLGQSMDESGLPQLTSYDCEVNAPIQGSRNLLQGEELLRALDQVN
# Sequence of Heat shock factor protein 1 (Homo sapiens) (Q00613 whole entry, looked up, the tested form may be a part): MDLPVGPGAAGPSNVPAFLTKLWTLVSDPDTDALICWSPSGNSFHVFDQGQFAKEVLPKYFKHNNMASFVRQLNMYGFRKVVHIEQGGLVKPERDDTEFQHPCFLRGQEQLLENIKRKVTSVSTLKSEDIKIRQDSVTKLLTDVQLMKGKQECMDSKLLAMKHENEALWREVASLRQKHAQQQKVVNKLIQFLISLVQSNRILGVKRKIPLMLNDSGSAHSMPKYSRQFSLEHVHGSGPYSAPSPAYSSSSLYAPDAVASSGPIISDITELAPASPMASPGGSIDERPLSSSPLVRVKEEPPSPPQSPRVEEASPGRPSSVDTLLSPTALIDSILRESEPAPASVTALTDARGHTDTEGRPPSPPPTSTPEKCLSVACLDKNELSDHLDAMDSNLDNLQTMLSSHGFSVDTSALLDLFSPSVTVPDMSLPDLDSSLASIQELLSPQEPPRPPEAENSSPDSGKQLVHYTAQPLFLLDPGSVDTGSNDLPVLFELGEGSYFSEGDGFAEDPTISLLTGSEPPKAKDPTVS
# Sequence of Paired box protein Pax-6 (Homo sapiens) (P26367 whole entry, looked up): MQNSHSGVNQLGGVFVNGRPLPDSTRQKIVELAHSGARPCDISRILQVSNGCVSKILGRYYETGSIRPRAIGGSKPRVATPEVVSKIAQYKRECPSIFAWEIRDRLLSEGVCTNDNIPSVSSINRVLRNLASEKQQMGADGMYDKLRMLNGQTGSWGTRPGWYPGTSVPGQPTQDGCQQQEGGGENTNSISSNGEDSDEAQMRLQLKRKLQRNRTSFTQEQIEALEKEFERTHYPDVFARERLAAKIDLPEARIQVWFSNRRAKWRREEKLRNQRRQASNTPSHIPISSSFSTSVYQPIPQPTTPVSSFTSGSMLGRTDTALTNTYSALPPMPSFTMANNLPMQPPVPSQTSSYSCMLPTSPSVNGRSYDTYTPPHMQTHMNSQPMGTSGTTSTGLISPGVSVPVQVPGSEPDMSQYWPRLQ
# Sequence of Signal transducer and activator of transcription 3 (Homo sapiens) (P40763 whole entry, looked up): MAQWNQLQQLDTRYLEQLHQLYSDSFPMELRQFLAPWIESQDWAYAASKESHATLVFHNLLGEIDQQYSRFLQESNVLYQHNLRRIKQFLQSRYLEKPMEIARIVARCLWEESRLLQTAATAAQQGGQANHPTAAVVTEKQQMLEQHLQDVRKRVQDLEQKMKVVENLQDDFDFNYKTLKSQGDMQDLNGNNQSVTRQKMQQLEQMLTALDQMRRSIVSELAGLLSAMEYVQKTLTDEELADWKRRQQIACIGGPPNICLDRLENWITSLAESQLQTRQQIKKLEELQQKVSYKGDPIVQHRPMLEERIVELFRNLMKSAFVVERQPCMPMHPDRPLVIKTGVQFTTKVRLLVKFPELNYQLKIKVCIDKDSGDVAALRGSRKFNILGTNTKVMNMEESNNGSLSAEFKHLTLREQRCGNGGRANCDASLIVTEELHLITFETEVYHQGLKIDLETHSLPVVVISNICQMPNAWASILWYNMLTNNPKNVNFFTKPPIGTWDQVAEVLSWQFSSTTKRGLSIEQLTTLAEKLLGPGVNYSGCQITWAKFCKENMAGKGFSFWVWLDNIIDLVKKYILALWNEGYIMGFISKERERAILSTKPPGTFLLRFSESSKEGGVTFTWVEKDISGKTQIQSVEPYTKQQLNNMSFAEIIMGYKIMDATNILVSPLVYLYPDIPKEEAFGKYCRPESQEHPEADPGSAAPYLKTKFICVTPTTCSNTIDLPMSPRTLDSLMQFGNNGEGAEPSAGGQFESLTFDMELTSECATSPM
smiles,measurement,setting,value
CO[Si](C)(C)OC,outcome,[1],inactive
same,outcome,[2],inactive
same,outcome,[3],inactive
same,outcome,[4],inactive
same,outcome,[5],inactive
same,outcome,[6],inactive
same,outcome,[7],inactive
same,outcome,[8],inactive
same,outcome,[9],inactive
same,outcome,[10],inactive
same,AC50,[11],184 µM (active)
same,outcome,[12],inactive
same,outcome,[13],inactive
same,outcome,[14],inactive
same,outcome,[15],inactive
CC(C)CO,outcome,[1],inactive
same,outcome,[2],inactive
same,outcome,[3],inactive
same,outcome,[4],inactive
same,outcome,[5],inactive
same,outcome,[6],inactive
same,outcome,[7],inactive
same,outcome,[8],inactive
same,outcome,[9],inactive
same,outcome,[10],inactive
same,outcome,[16],inactive
same,outcome,[11],inactive
same,outcome,[17],inactive
same,outcome,[18],inactive
same,outcome,[12],inactive
same,outcome,[13],inactive
same,outcome,[14],inactive
same,outcome,[15],inactive
O=C1CCCCC1C1CCCCC1 (stereo unspecified),outcome,[1],inactive
same,outcome,[2],inactive
same,outcome,[3],inactive
same,outcome,[4],inactive
same,outcome,[5],inactive
same,outcome,[6],inactive
same,outcome,[7],inactive
same,outcome,[8],inactive
same,outcome,[9],inactive
same,outcome,[16],inactive
same,AC50,[11],27.3 µM (active)
same,outcome,[19],inactive
same,outcome,[17],inactive
same,outcome,[18],inactive
same,outcome,[12],inactive
same,outcome,[13],inactive
same,outcome,[14],inactive
same,outcome,[15],inactive
CCCCCC[C@@H](O)C/C=C\CCCCCCCC(=O)OCC(O)CO (stereo partly specified),AC50,[1],143 µM (active)
same,AC50,[2],149 µM (active)
same,outcome,[3],inactive
same,AC50,[4],160 µM (active)
same,outcome,[5],inactive
same,AC50,[6],67.2 µM (active)
same,outcome,[7],inactive
same,AC50,[9],144 µM (active)
same,AC50,[16],134 µM (active)
same,outcome,[11],inactive
same,AC50,[19],11 µM (active)
same,outcome,[17],inactive
same,outcome,[18],inactive
same,AC50,[12],190 µM (active)
same,AC50,[13],122 µM (active)
same,outcome,[14],inactive
same,AC50,[15],150 µM (active)
CCOC(=O)[C@H](O)[C@@H](O)C(=O)OCC,outcome,[1],inactive
same,outcome,[2],inactive
same,outcome,[3],inactive
same,outcome,[4],inactive
same,outcome,[5],inactive
same,outcome,[6],inactive
same,outcome,[7],inactive
same,outcome,[8],inactive
same,outcome,[9],inactive
same,outcome,[16],inactive
same,outcome,[19],inactive
same,outcome,[18],inactive
same,outcome,[12],inactive
same,outcome,[13],inactive
same,outcome,[14],inactive
same,outcome,[15],inactive
CCCCCCCCCCCC(=O)N(C)CC(=O)O,outcome,[1],inactive
same,outcome,[2],inactive
same,outcome,[3],inactive
same,outcome,[4],inactive
same,outcome,[5],inactive
same,outcome,[6],inactive
same,outcome,[7],inactive
same,outcome,[8],inactive
same,outcome,[9],inactive
same,outcome,[16],inactive
same,AC50,[19],8.09 µM (active)
same,AC50,[17],19.6 µM (active)
same,outcome,[18],inactive
same,outcome,[12],inactive
same,outcome,[13],inactive
same,outcome,[14],inactive
CC(=O)CC(=O)Nc1ccccc1C,outcome,[1],inactive
same,outcome,[2],inactive
same,outcome,[3],inactive
same,outcome,[4],inactive
same,outcome,[5],inactive
same,outcome,[6],inactive
same,outcome,[7],inactive
same,outcome,[9],inactive
same,outcome,[10],inactive
same,outcome,[16],inactive
same,outcome,[11],inactive
same,outcome,[18],inactive
same,outcome,[12],inactive
same,outcome,[13],inactive
same,outcome,[14],inactive
same,outcome,[15],inactive
[Cl][Eu]([Cl])[Cl],outcome,[1],inactive
same,outcome,[2],inactive
same,outcome,[3],inactive
same,outcome,[4],inactive
same,outcome,[5],inactive
same,outcome,[6],inactive
same,outcome,[7],inactive
same,outcome,[9],inactive
same,outcome,[16],inactive
same,outcome,[18],inactive
same,outcome,[12],inactive
same,outcome,[13],inactive
same,outcome,[14],inactive
same,outcome,[15],inactive
O=C(C=Cc1ccccc1)OCCc1ccccc1,outcome,[1],inactive
same,outcome,[2],inactive
same,AC50,[3],77.6 µM (active)
same,outcome,[4],inactive
same,outcome,[5],inactive
same,outcome,[6],inactive
same,outcome,[7],inactive
same,outcome,[8],inactive
same,AC50,[9],40.4 µM (active)
same,outcome,[16],inactive
same,AC50,[11],12.8 µM (active)
same,outcome,[17],inactive
same,outcome,[18],inactive
same,outcome,[12],inactive
same,outcome,[13],inactive
same,AC50,[15],53.9 µM (active)
